Measurements: PubChem BioAssay AID504648 (National Center for Advancing Translational Sciences (NCATS), 2011)
Screen size: about 390,000 compounds; about 610 (0.16%) were called active. Entries that show only a call come without a potency. Roughly 4% stayed inconclusive and do not appear here. Calls come from the whole dose curve; as a rule, active = well fitted inhibition curve with a large enough effect; inconclusive = small, poorly fitted or top-dose-only effect, or effect the other way, or another doubt; inactive = no such curve, though single readings can be large or run the other way. Only a selection was taken, and actives are over-represented in it overall.

Test: Nrf2 qHTS screen for inhibitors: counterscreen for cytotoxicity
Conditions: A549 ARE-Fluc cells, CellTiter-Fluor viability, 18-24 h; series mostly up to 46 µM
Text: NIH Molecular Libraries Probe Production Network [MLPCN]
NIH Chemical Genomics Center [NCGC]
Assay Provider: Shyam Biswal, Johns Hopkins University
Nrf2 is a transcription factor that maintains cellular redox homoestasis and protects cells from xenobiotics. Nrf2 binds to the antioxidant response element (ARE) to induce gene expression of a broad spectrum of genes that encode for antioxidants. […] Finding a small molecule that act as an inhibitor of Nrf2 function would represent a novel therapeutic target that could lead to improvement in survival of patients undergoing chemo- and/or radio- therapy.
So here we implemented a counterscreen to weed out the cytotoxic compounds.
1. Shibata, T., et al., Genetic Alteration of Keap1 Confers Constitutive Nrf2 Activation and Resistance to Chemotherapy in Gallbladder Cancer. Gastroenterology, 2008.
2. Sjoblom, T., et al., The consensus coding sequences of human breast and colorectal cancers. Science, 2006. 314(5797): p. 268-74.
NCGC Assay Protocol Summary:
A concentration-response assay was performed with A549 ARE_Fluc cells which are suspended in 5% FBS OPTI-MEM. Five uL were dispensed into 1536-well white TC-treated plate using the Kalypsys dispenser to achieve a density of 5000 cells/well in all columns except column 1. The plate is incubated at 37deg C at 5% CO2 for 2 hours before 23 nL of compounds are added with the Kalypsys pin tool equipped with a 1,536-pin array containing 10-nL slotted pins (FP1S10, 0.457-mm diameter, 50.8 mm long; V&P Scientific). The control compounds Budesonide and Staurosporine are both added at a concentration of 2mM and Budesonide is also added as a 1:10 titration, starting at 200uM, to achieve dose-response. After an 18-24 hour incubation at 37deg C at 5% CO2, 5ul of medium is added to column 1. Afterwards 1ul of 5x of CellTiter-Fluor (Promega) is added to every well. The plate is then incubated at 37deg C at 5% CO2 for 30 minutes before they are read on the ViewLux (Perkin Elmer) for a fluorescent read Ex=405(10)/Em=525(10) for a 3 second exposure, 2x binning, and high gain. Then 3 uL of 3x BugLite is dispensed into all wells and the plate is incubated at ambient room temperature for 15 minutes. Afterwards another ViewLux read is performed using the clear filter to get a luminescent read with the settings of 40 second exposure, 2x binning, and high gain. Cytotoxicity is assessed through the first fluorescent read and then biochemical activity against Nrf2 is measured in the luminescent read.
Potency is the fitted concentration of half-maximal effect.

| SMILES | Potency |
| --- | --- |
| COC(=O)C1=C(c2cc3ccccc3o2)C[C@@H]2CC[C@H]1N2C(=O)NC1CCCCC1 | inactive |
| CC(=O)OC1C2(CC3N4C(=O)C5(CO)SSC4(CC31O)C(=O)N5C)OC(C)C(C)(C)C2=O (stereo not given) | 7.31 µM (active) |
| CCN(CC)C(=O)c1ccc(NC(=O)c2sccc2-c2ccccc2)cc1 | inactive |
| c1ccc(CC2CCCCN2)cc1 (stereo not given) | inactive |
| O=Cc1cn(Cc2ccc(F)cc2Cl)c2ccccc12 | inactive |
| CC1=CC(=Cc2sc3ccccc3[n+]2C)C=C(C)O1 | 2.59 µM (active) |
| CC(C)(C)[C@]1(O)C[C@@H]2OC(=O)C[C@@]23C(=O)O[C@@H]2OC(=O)[C@H](O)[C@]213 | inactive |
| CO[C@H]1[C@@H](O)[C@@H](C)O[C@H](O[C@H]2[C@H](Oc3cccc4c(O)c5c(=O)oc6ccc(C)c7c(=O)oc(c34)c5c67)O[C@H](C)[C@H](O)[C@@H]2O)[C@@H]1O | inactive |
| CCC(C)(O)C(=O)OC1C(=O)OC2CC3C(C)=CC(=O)C(O)C3(C)C3C4(O)OCC23C1C(C)C4O (stereo not given) | 5.8 µM (active) |
| CCN(CC)c1ccc([N+](=O)[O-])c2cccnc12 | inactive |
| CC(Cc1ccccc1)NCCC(c1ccccc1)c1ccccc1 (stereo not given) | inactive |
| CC(C)(C)c1ccc(CN2C(=O)CN=C(c3ccccc3)c3ccccc32)cc1 | 25.9 µM (active) |
| CC(C)c1ccc(-n2c(O)c(/C=N/N3CCOCC3)c(=O)[nH]c2=S)cc1 | inactive |
| Cc1ccc(Cn2nnnc2CN2CCC(n3nnc4ccccc43)CC2)cc1 | inactive |
| CN1CCN(c2cc(N3CCNCC3)ccc2[N+](=O)[O-])CC1 | 16.4 µM (active) |
| S=P(c1ccccc1)(c1ccccc1)c1c(-c2ccccc2)[nH]c2ccccc12 | inactive |
| COc1cc([C@@H]2c3cc4c(cc3[C@H](OC(C)=O)[C@H]3COC(=O)[C@H]23)OCO4)cc(OC)c1OC | inactive |
| O=C(O)c1cc[c]([Sb](=[O])([OH])[OH])cc1[N+](=O)[O-] | inactive |
| CC(c1ccccc1)(c1ccccc1)c1ccncc1 | inactive |
| Cc1cccc(OP(=O)(Oc2cccc(C)c2)OC(c2ccccc2)C(F)(F)F)c1 (stereo not given) | inactive |
| Cc1ccc(NC(=O)N(Cc2ccc3c(c2)OCO3)C2CCN(Cc3ccccc3)CC2)cc1F | inactive |
| O=C1CC(=O)N(Cc2ccccc2)C(=O)N1CCCCCCN1C(=O)CC(=O)N(Cc2ccccc2)C1=O | inactive |
| Cc1ccc(C(C)C)c(OCC(=O)N2CCN(CC(=O)N3CCOCC3)CC2)c1 | inactive |
| O=P1(Oc2ccccc2)CC(O)C(O)C(COCc2ccccc2)O1 (stereo not given) | inactive |
| COc1cccc(-c2nc3ccc(N4CCN(C)CC4)cc3[nH]2)c1 | inactive |
| CN(c1ccccc1)c1ccc([N+](=O)[O-])c2nonc12 | 20.6 µM (active) |
| CCN1CCN(c2ccc([N+](=O)[O-])cc2C#N)CC1 | inactive |
| CSc1nc2ccc(C)cc2c(=O)n1-c1cccnc1 | inactive |
| CCCCCCCCCCCCn1ccc(=N)cc1 | inactive |
| Cc1ccc(-n2c(/C=C/c3cccc(C(F)(F)F)c3)nc3ccccc3c2=O)cc1 | inactive |
